# Reference: publication PMC7862700, “An all-to-all approach to the identification of sequence-specific readers for epigenetic DNA modifications on cytosine”
# Experiments:
# Assay in all cases: DAPPL (digital affinity profiling via proximity ligation, sequencing); 10 mM Tris-HCl pH 7.5, 50 mM NaCl, 1 mM DTT, 4% glycerol, room temperature, 30 min; GST-TFs on glutathione beads, 16-mer random dsDNA library, 0.1% formaldehyde crosslink after washing; high values mean tight binding
# Details in all cases: protein: recombinant; tags: N-terminal GST; dsDNA, one strand shown
# [1] = target: T1, ELK1 (Homo sapiens, UniProt P19419 1-428)
# T1 sequence: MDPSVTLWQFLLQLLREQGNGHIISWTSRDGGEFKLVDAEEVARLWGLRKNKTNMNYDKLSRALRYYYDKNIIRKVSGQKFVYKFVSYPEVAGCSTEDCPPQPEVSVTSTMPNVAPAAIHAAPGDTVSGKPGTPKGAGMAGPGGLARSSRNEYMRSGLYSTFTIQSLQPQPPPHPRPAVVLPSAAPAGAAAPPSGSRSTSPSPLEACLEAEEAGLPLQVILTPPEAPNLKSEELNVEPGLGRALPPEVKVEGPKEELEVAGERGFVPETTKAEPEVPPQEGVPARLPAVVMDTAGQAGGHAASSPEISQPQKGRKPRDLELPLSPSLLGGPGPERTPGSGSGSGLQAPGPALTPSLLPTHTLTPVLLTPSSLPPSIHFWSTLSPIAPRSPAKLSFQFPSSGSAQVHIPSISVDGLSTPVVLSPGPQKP
# Outline: (§1)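 Pools were built from human transcription factors expressed in yeast as GST fusions, captured on glutathione beads and DNA-barcoded, along with a tag-only sample. Incubation with 200 nmole of a 16-mer random double-stranded DNA library lasted 30 min at room temperature in Tris/NaCl/DTT/glycerol buffer, and was followed by washing, 0.1% formaldehyde crosslinking, proximity ligation, PCR amplification and Illumina NextSeq500 sequencing. Binding signal is the quotient of each hexamer's read frequency for a factor and its frequency for the tag-only sample.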
# [2] = target: T2, GABPA (Homo sapiens, UniProt Q06546 1-454)
# T2 sequence: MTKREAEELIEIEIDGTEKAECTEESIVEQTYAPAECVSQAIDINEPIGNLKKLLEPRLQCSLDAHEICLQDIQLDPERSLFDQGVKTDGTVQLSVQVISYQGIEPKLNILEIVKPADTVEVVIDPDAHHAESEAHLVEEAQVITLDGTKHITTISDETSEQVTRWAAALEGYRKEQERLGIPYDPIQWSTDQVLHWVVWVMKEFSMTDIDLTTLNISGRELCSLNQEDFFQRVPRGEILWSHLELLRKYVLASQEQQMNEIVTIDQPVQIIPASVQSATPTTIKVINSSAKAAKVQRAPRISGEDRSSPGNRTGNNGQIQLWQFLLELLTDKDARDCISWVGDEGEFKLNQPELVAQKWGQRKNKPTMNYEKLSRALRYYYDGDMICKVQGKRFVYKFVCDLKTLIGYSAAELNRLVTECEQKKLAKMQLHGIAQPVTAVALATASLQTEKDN
# Outline: as §1
# [3] = target: T3, ERG (Homo sapiens, UniProt P11308 1-479)
# T3 sequence: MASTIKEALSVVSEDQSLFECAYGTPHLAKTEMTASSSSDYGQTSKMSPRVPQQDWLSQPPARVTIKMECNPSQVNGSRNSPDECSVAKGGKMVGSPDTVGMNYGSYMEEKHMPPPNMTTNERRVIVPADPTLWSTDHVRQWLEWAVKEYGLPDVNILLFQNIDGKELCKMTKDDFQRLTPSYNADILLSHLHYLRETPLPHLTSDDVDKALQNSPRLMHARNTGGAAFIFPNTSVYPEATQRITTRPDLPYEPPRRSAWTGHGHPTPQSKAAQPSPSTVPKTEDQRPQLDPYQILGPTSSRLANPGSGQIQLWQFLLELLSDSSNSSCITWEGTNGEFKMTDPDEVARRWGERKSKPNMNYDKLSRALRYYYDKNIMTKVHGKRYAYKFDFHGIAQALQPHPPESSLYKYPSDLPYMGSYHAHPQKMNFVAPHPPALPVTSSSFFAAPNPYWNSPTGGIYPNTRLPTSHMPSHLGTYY
# Outline: as §1
# [4] = target: ELF1 (Homo sapiens, UniProt P32519 1-619)
# Outline: as §1
# [5] = target: T4, EHF (Homo sapiens, UniProt Q9NZC4 1-300)
# T4 sequence: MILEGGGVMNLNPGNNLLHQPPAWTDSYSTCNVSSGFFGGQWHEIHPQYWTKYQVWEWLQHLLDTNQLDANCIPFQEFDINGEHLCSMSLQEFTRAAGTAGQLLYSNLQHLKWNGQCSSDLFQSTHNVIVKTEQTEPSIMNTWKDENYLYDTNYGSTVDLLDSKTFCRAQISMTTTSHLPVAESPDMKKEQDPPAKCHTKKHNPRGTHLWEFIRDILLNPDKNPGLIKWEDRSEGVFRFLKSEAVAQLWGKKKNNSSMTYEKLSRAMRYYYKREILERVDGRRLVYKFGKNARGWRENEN
# Outline: as §1
# [6] = target: SPI1 (Homo sapiens, UniProt P17947 1-270)
# Outline: as §1
# [7] = target: SPIB (Homo sapiens, UniProt Q01892 1-262)
# Outline: as §1
# [8] = target: T5, FEV (Homo sapiens, UniProt Q99581 1-238)
# T5 sequence: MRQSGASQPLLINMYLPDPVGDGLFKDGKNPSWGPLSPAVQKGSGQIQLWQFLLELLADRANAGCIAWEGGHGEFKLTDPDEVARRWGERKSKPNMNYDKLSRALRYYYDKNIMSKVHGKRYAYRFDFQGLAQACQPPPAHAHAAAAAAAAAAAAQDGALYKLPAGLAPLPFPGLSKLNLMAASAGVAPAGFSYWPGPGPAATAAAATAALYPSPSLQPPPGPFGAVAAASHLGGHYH
# Outline: as §1
# [9] = target: ETV5 (Homo sapiens, UniProt P41161 1-510)
# Outline: as §1
# [10] = target: ELF4 (Homo sapiens, UniProt Q99607 1-663)
# Outline: as §1
# [11] = target: T6, ELK4 (Homo sapiens, UniProt P28324-2 1-405)
# T6 sequence: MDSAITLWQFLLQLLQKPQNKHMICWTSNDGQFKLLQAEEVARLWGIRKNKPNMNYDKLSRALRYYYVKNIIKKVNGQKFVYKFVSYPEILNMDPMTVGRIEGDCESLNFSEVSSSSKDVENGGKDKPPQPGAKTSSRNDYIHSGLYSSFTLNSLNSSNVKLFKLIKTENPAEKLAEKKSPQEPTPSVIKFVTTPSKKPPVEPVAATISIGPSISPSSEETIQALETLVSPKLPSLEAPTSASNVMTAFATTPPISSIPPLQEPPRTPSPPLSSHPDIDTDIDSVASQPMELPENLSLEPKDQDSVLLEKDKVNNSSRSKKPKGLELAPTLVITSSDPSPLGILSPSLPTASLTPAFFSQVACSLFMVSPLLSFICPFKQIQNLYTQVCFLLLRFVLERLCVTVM
# Outline: as §1
# [12] = target: T7, ELF3 (Homo sapiens, UniProt P78545 1-371)
# T7 sequence: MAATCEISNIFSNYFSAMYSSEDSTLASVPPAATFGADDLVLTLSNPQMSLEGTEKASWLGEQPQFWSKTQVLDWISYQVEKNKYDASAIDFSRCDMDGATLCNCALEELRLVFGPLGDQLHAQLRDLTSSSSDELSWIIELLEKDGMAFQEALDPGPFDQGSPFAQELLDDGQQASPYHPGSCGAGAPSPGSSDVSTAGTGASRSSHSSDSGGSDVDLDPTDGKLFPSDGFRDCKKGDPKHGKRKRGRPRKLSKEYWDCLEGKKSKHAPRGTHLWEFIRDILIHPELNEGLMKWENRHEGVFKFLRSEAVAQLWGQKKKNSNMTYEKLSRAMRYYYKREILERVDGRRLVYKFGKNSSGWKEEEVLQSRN
# Outline: as §1
# [13] = target: ETV1 (Homo sapiens, UniProt P50549 1-477)
# Outline: as §1
# [14] = target: T8, ETV3L (Homo sapiens, UniProt Q6ZN32 1-361)
# T8 sequence: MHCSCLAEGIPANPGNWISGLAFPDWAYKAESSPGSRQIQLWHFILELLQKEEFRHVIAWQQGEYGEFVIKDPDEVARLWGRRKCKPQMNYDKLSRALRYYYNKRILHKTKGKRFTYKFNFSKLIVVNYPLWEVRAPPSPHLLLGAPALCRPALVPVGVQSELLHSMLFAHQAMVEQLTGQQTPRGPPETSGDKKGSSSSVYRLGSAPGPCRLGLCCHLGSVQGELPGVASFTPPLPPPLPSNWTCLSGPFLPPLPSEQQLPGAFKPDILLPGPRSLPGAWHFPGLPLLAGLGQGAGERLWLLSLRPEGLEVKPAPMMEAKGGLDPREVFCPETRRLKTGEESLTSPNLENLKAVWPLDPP
# Outline: as §1
# [15] = target: T9, ETS2 (Homo sapiens, UniProt P15036 1-469)
# T9 sequence: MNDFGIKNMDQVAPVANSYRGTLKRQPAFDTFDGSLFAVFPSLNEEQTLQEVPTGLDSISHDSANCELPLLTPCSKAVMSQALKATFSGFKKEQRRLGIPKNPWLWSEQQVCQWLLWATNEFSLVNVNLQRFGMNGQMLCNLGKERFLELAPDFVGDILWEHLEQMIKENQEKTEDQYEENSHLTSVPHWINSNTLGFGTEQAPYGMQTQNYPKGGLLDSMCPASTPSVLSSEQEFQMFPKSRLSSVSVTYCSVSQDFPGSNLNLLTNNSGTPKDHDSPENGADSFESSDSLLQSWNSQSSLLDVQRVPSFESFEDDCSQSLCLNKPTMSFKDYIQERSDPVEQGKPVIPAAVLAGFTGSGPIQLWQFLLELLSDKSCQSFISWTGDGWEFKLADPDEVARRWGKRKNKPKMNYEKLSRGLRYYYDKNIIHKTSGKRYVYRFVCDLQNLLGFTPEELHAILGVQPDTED
# Outline: as §1
# [16] = target: T10, SPDEF (Homo sapiens, UniProt O95238 1-335)
# T10 sequence: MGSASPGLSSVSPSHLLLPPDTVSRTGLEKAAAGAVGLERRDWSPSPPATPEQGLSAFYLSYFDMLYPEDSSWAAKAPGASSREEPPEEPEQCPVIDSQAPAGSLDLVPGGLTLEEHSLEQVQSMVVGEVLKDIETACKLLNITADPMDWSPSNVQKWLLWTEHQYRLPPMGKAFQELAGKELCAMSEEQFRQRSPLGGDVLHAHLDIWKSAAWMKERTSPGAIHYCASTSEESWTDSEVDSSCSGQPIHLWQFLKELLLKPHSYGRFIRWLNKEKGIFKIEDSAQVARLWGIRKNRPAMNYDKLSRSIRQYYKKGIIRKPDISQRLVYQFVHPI
# Outline: as §1
# [17] = target: T11, ETV7 (Homo sapiens, UniProt Q9Y603 1-341)
# T11 sequence: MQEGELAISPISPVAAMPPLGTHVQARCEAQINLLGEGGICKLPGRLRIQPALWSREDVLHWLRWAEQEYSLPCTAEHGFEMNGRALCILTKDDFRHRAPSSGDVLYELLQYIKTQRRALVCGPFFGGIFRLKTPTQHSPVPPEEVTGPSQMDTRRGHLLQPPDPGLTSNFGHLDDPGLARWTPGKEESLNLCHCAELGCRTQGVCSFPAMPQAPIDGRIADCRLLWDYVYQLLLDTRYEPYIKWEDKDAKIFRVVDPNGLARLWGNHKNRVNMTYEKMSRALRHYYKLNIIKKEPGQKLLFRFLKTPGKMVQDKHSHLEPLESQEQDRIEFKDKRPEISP
# Outline: as §1
# [18] = target: T12, ETV3 (Homo sapiens, UniProt P41162-2 1-143)
# T12 sequence: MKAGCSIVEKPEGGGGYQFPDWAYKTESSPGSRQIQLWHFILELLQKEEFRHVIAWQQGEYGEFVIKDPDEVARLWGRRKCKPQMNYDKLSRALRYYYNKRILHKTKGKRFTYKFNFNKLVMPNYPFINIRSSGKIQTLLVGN
# Outline: as §1
# [19] = target: ETV6 (Homo sapiens, UniProt P41212 1-452)
# Outline: as §1
# SPIB, sequence (Q01892 whole entry): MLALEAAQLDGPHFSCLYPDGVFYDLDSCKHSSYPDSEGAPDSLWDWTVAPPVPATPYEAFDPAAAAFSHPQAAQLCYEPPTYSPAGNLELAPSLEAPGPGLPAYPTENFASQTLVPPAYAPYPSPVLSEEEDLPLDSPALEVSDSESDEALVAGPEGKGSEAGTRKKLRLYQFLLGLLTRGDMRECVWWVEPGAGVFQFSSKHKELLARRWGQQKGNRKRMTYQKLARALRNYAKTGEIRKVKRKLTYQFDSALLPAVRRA
# ELF1, sequence (P32519 whole entry): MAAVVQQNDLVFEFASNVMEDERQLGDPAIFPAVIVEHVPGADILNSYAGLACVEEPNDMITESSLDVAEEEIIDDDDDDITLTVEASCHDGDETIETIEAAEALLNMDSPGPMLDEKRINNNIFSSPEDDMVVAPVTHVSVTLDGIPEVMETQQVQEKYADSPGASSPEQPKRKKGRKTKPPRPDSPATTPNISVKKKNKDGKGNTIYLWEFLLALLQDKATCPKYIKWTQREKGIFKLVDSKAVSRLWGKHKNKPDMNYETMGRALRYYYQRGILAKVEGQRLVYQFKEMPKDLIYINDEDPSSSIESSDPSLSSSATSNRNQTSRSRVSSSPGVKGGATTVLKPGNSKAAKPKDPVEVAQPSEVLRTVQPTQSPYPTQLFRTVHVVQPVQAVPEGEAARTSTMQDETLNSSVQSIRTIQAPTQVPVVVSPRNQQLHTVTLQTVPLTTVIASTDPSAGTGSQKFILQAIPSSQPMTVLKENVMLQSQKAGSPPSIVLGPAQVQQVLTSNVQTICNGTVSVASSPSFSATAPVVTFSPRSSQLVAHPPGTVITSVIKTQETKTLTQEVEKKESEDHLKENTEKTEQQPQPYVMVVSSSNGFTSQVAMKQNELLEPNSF
# ETV6, sequence (P41212 whole entry): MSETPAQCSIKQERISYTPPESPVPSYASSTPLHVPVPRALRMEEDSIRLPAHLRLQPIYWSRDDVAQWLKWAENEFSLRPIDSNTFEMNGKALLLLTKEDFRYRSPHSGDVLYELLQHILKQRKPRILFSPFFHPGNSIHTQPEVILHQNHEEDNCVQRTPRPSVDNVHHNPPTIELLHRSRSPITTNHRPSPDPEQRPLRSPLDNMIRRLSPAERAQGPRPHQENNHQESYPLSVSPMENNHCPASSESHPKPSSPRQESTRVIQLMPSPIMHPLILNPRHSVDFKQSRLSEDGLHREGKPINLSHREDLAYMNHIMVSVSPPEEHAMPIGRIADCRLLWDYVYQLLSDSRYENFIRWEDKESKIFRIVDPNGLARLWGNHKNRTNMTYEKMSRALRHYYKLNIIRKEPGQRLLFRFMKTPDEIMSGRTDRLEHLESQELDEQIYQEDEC
# ETV5, sequence (P41161 whole entry): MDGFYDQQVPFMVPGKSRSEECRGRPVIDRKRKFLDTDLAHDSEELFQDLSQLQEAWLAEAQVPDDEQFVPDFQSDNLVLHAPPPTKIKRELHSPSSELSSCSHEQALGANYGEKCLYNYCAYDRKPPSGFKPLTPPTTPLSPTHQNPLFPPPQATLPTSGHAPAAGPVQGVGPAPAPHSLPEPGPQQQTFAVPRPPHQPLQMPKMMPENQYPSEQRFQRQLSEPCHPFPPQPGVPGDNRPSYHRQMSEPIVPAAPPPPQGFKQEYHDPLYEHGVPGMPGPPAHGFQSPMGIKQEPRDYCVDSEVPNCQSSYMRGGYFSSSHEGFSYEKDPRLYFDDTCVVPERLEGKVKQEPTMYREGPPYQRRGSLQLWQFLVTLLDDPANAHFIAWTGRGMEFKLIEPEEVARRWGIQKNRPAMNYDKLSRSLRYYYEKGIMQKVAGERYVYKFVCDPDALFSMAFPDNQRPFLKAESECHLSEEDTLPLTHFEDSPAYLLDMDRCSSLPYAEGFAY
# ETV1, sequence (P50549 whole entry): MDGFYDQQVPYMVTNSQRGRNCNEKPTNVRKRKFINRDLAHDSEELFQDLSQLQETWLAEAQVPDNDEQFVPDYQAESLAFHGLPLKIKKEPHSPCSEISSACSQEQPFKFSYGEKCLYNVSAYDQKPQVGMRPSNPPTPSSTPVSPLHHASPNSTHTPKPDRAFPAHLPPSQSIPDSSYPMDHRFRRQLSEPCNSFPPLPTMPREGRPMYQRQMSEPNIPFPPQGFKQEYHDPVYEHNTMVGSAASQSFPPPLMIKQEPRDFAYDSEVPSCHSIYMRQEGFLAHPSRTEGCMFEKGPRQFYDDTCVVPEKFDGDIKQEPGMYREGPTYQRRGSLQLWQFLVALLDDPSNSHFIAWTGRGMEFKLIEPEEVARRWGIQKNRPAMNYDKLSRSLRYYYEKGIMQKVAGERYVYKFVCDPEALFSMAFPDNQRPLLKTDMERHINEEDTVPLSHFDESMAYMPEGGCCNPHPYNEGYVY
# ELF4, sequence (Q99607 whole entry): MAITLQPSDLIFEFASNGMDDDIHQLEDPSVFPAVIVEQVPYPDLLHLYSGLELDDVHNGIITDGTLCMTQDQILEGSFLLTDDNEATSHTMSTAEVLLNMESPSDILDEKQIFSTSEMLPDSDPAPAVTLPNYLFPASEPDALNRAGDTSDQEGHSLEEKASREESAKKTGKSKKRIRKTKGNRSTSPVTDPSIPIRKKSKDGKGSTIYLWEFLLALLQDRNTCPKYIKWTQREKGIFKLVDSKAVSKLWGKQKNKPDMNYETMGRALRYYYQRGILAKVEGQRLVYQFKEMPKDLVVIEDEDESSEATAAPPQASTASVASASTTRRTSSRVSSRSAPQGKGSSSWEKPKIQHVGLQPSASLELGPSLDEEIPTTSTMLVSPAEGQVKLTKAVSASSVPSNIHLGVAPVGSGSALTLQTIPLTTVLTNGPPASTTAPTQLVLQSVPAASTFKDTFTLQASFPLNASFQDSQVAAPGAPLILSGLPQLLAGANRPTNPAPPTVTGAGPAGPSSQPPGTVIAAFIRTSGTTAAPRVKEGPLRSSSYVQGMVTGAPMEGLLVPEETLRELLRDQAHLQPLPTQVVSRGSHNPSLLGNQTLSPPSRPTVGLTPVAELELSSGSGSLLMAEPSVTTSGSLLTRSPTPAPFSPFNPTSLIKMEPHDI
sequence,measurement,setting,value
ACCGGC,binding signal,[1],"1.08 fold enrichment (6-mer frequency, TF over GST control)"
same,binding signal,[2],"1.12 fold enrichment (6-mer frequency, TF over GST control)"
same,binding signal,[3],"1.13 fold enrichment (6-mer frequency, TF over GST control)"
same,binding signal,[4],"1.19 fold enrichment (6-mer frequency, TF over GST control)"
same,binding signal,[5],"1.12 fold enrichment (6-mer frequency, TF over GST control)"
same,binding signal,[6],"1.17 fold enrichment (6-mer frequency, TF over GST control)"
same,binding signal,[7],"1.3 fold enrichment (6-mer frequency, TF over GST control)"
same,binding signal,[8],"1.14 fold enrichment (6-mer frequency, TF over GST control)"
same,binding signal,[9],"1.1 fold enrichment (6-mer frequency, TF over GST control)"
same,binding signal,[10],"1.03 fold enrichment (6-mer frequency, TF over GST control)"
same,binding signal,[11],"1.1 fold enrichment (6-mer frequency, TF over GST control)"
same,binding signal,[12],"1.21 fold enrichment (6-mer frequency, TF over GST control)"
same,binding signal,[13],"1.23 fold enrichment (6-mer frequency, TF over GST control)"
same,binding signal,[14],"1.21 fold enrichment (6-mer frequency, TF over GST control)"
same,binding signal,[15],"1.17 fold enrichment (6-mer frequency, TF over GST control)"
same,binding signal,[16],"1.05 fold enrichment (6-mer frequency, TF over GST control)"
same,binding signal,[17],"1.06 fold enrichment (6-mer frequency, TF over GST control)"
same,binding signal,[18],"1.15 fold enrichment (6-mer frequency, TF over GST control)"
same,binding signal,[19],"1.31 fold enrichment (6-mer frequency, TF over GST control)"
